# PubChem BioAssay AID1159580 (chemical genetic matrix, 2015)
# “And” between values parts separate entries of the source, which are not always exact repeats. Equal entries are not always repeated. The whole screen tested about 5,500 compounds, of which about 2,000 (36%) were called active. Not shown: some 18% with an inconclusive outcome. The list shows a part of the results. Unmarked numbers belong to inactive results. No stated cut-off is given here; in the data, active means normalized growth mostly below about 0.91 (no sharp cut-off); inconclusive means no clear call, values can overlap the other calls; inactive means mostly above about 0.92.
# Experiment: chemical genetic growth profiling, strain panel (AID 1159580);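 further: tested at 20 µM; growth read once vehicle control cultures reached saturation at 30 °C; 1 = growth at the plate median or of vehicle wells; lower values mean less growth of the strain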
# Conditions: S. cerevisiae deletion strains, growth OD
compound,measurement,setting,value
C=CCc1ccc2c(c1)OCO2,normalized growth,"locus YAL013W, strain DEP1, hits give low values",0.863 (active)
same,normalized growth,"locus YAL021C, strain ccr4, hits give low values",1.02
same,normalized growth,"locus YAL026C, strain drs2, hits give low values",1.04
same,normalized growth,"locus YAL030W, strain snc1, hits give low values",1.01
same,normalized growth,"locus YBL061C, strain skt5, hits give low values",1.02
same,normalized growth,"locus YBR009C, strain hhf1, hits give low values",1.05
same,normalized growth,"locus YBR021W, strain FUR4, hits give low values",1.03
same,normalized growth,"locus YBR023C, strain chs3, hits give low values",1.03
same,normalized growth,"locus YBR171W, strain sec66, hits give low values",1.02
same,normalized growth,"locus YBR229C, strain ROT2, hits give low values",1.02
same,normalized growth,"locus YBR231C, strain swc5, hits give low values",1.01
same,normalized growth,"locus YBR279W, strain paf1, hits give low values",1.03
same,normalized growth,"locus YCL011C, strain gbp2, hits give low values",1.03
same,normalized growth,"locus YCL016C, strain dcc1, hits give low values",1.05
same,normalized growth,"locus YCL029C, strain bik1, hits give low values",0.99
same,normalized growth,"locus YCL061C, strain MRC1, hits give low values",1.06
same,normalized growth,"locus YCL069W, strain vba3, hits give low values",1.01
same,normalized growth,"locus YCR088W, strain abp1, hits give low values",1.02
same,normalized growth,"locus YDL005C, strain med2, hits give low values",1.02
same,normalized growth,"locus YDL035C, strain GPR1, hits give low values",1.03
same,normalized growth,"locus YDL040C, strain nat1, hits give low values",1.01
same,normalized growth,"locus YDL074C, strain BRE1, hits give low values",1.02
same,normalized growth,"locus YDL101C, strain DUN1, hits give low values",0.999
same,normalized growth,"locus YDL185W, strain tfp1, hits give low values",1.01
same,normalized growth,"locus YDL192W, strain arf1, hits give low values",0.99
same,normalized growth,"locus YDR001C, strain nth1, hits give low values",1.02
same,normalized growth,"locus YDR069C, strain doa4, hits give low values",1.03
same,normalized growth,"locus YDR101C, strain arx1, hits give low values",0.985
same,normalized growth,"locus YDR137W, strain rgp1, hits give low values",1.05
same,normalized growth,"locus YDR159W, strain sac3, hits give low values",0.976
same,normalized growth,"locus YDR162C, strain NBP2, hits give low values",1.01
same,normalized growth,"locus YDR195W, strain ref2",0.982
same,normalized growth,"locus YDR297W, strain sur2, hits give low values",1.01
same,normalized growth,"locus YDR318W, strain mcm21, hits give low values",0.996
same,normalized growth,"locus YDR334W, strain swr1, hits give low values",1.03
same,normalized growth,"locus YDR335W, strain msn5, hits give low values",1.02
same,normalized growth,"locus YDR388W, hits give low values",0.987
same,normalized growth,"locus YDR392W, strain spt3, hits give low values",0.965
same,normalized growth,"locus YDR502C, strain sam2, hits give low values",0.992
same,normalized growth,"locus YEL003W, strain gim4, hits give low values",1.02
same,normalized growth,"locus YEL037C, strain rad23, hits give low values",1.02
same,normalized growth,"locus YEL061C, strain CIN8 (second series), hits give low values",1.02
same,normalized growth,"locus YEL061C, strain CIN8, hits give low values",1
same,normalized growth,"locus YER015W, strain faa2, hits give low values",1.01
same,normalized growth,"locus YER016W, strain bim1, hits give low values",1
same,normalized growth,"locus YER110C, hits give low values",0.982
same,normalized growth,"locus YER111C, strain swi4, hits give low values",1.02
same,normalized growth,"locus YER155C, strain BEM2 (second series), hits give low values",0.956
same,normalized growth,"locus YER155C, strain BEM2, hits give low values",0.999
same,normalized growth,"locus YER167W, strain BCK2, hits give low values",1.02
same,normalized growth,"locus YFR010W, strain ubp6, hits give low values",1.05
same,normalized growth,"locus YGL078C, strain dbp3, hits give low values",0.993
same,normalized growth,"locus YGL086W, strain mad1, hits give low values",0.988
same,normalized growth,"locus YGL167C, strain pmr1, hits give low values",1.02
same,normalized growth,"locus YGL173C, strain kem1, hits give low values",1.02
same,normalized growth,"locus YGL227W, strain vid30, hits give low values",1.01
same,normalized growth,"locus YGL240W, strain doc1, hits give low values",0.972
same,normalized growth,"locus YGL248W, strain PDE1, hits give low values",1.01
same,normalized growth,"locus YGL253W, strain hxk2, hits give low values",1.04
same,normalized growth,"locus YGR135W, strain pre9, hits give low values",1.01
same,normalized growth,"locus YGR229C, strain SMI1, hits give low values",1.03
same,normalized growth,"locus YGR252W, strain gcn5, hits give low values",1.06
same,normalized growth,"locus YHR013C, strain ard1, hits give low values",1.06
same,normalized growth,"locus YHR027C, strain rpn1, hits give low values",1.02
same,normalized growth,"locus YHR030C, strain SLT2, hits give low values",1 and 0.954
same,normalized growth,"locus YHR079C, strain IRE1 (second series), hits give low values",0.989
same,normalized growth,"locus YHR079C, strain IRE1, hits give low values",0.965
same,normalized growth,"locus YHR094C, strain hxt1, hits give low values",0.981
same,normalized growth,"locus YHR129C, strain ARP1, hits give low values",1
same,normalized growth,"locus YHR142W, strain chs7, hits give low values",1.07
same,normalized growth,"locus YHR200W, strain rpn10, hits give low values",0.99
same,normalized growth,"locus YIL066C, strain RNR3, hits give low values",1.02
same,normalized growth,"locus YIL073C, strain SPO22, hits give low values",1.01
same,normalized growth,"locus YIL125W, strain kgd1, hits give low values",0.988
same,normalized growth,"locus YIR030C, strain dcg1, hits give low values",0.988
same,normalized growth,"locus YJL092W, strain hpr5, hits give low values",1.03
same,normalized growth,"locus YJL095W, strain BCK1 (second series), hits give low values",1.03
same,normalized growth,"locus YJL095W, strain BCK1, hits give low values",1.01
same,normalized growth,"locus YJL115W, strain asf1, hits give low values",1.02
same,normalized growth,"locus YJL129C, strain trk1, hits give low values",1.01
same,normalized growth,"locus YJL134W, strain LCB3, hits give low values",1
same,normalized growth,"locus YJL154C, strain vps35, hits give low values",1.01
same,normalized growth,"locus YJL164C, strain tpk1, hits give low values",1.04
same,normalized growth,"locus YJL166W, strain qcr8, hits give low values",1.04
same,normalized growth,"locus YJL168C, strain set2, hits give low values",0.987
same,normalized growth,"locus YJL187C, strain SWE1 (second series), hits give low values",1.01
same,normalized growth,"locus YJL187C, strain SWE1, hits give low values",1.03
